Assay results published in PubChem BioAssay (Tox21).
Values joined by “and” are separate entries in the source; they are usually repeats but may differ in a detail not shown here. Identical values can stand only once. Inconclusive results are not listed. Entries that show only a call come without a potency. A structure can be active in one record and inactive in another. Active and inactive are the calls of the source. Unless noted, calls follow the shape of the dose curve; as a rule, active = well fitted curve in the direction sought with a large enough effect in the repeat runs; inconclusive = weak or mixed curves; inactive = no such curve, though single readings can be large; an effect the other way counts as inactive or inconclusive.

Experiments:
[1] = qHTS assay to test for compound auto fluorescence at 535 nm (green) in HEK293 cells (AID 720680)
[2] = qHTS assay to test for compound auto fluorescence at 460 nm (blue) in HEK293 cell free culture (AID 720681)
Procedure, shortened: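 Test compounds were pinned into cell-free culture medium (DMEM with 10% FBS) and fluorescence was read directly at Ex/Em 405/460 nm. Signals were expressed as fluorescence equivalents of triamterene, with DMSO vehicle as control.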

[3] = qHTS assay to test for compound auto fluorescence at 535 nm (green) in HEK293 cell free culture (AID 720682)
Procedure, shortened: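 DMEM + 10% FBS, cell-free; cpd or DMSO pinned in; Ex485/Em535 read; output as fluorescein-equivalent signal.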

[4] = qHTS assay to test for compound auto fluorescence at 590 nm (red) in HEK293 cell free culture (AID 720683)
Procedure, shortened: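 Tox21 10K library compounds were pinned into cell-free DMEM with 10% FBS and fluorescence was read at excitation 540 nm. Activity is expressed as Rose Bengal sodium equivalency.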

[5] = qHTS assay to test for compound auto fluorescence at 590 nm (red) in HepG2 cell free culture (AID 720684)
Procedure, shortened: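 Readout: intrinsic compound fluorescence at 590 nm emission after 540 nm excitation, scaled to Rose Bengal sodium. Matrix was cell-free MEM with 10% FBS; DMSO vehicle wells served as control.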

[6] = qHTS assay to test for compound auto fluorescence at 460 nm (blue) in HepG2 cell free culture (AID 720685)
Procedure, shortened: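 Cell-free plates of MEM plus 10% FBS received 23 nL compound or DMSO vehicle; blue-channel (405/460 nm) intensity scored against triamterene as reference fluorophore.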

[7] = qHTS assay to test for compound auto fluorescence at 535 nm (green) in HepG2 cell free culture (AID 720686)
[8] = qHTS assay to test for compound auto fluorescence at 460 nm (blue) in HepG2 cells (AID 720687)
Procedure, shortened: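 Cells (2,000/well in MEM with 10% FBS) attached overnight at 37 C, then were exposed to compound or DMSO for 1 hr at 37 C, 5% CO2. Fluorescence read at Ex/Em 405/460 nm, expressed as triamterene-equivalent signal.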

[9] = qHTS assay to identify small molecule antagonists of the glucocorticoid receptor (GR) signaling pathway - cell viability counter screen (AID 720693); also: nearly all actives have a fitted effect of over 55% in size
[10] = qHTS assay for identifying genotoxic compounds that show differential cytotoxicity against isogenic chicken DT40 cell lines with known DNA damage response pathways - wild type cell line (AID 743012); also: nearly all actives have a fitted effect of over 60% in size; also: potency is read from the fitted curve at half-maximal effect
Procedure, shortened: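 300 wt DT40 cells/well; cpd (DMSO) pintool-transferred after ~0.5 h at 37 C/5% CO2; 40 h incubation; CellTiter-Glo added, 30 min RT; luminescence read.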

[11] = qHTS assay for identifying genotoxic compounds that show differential cytotoxicity against isogenic chicken DT40 cell lines with known DNA damage response pathways - Rev3 mutant cell line (AID 743014); also: nearly all actives have a fitted effect of over 55% in size; also: potency is read from the fitted curve at half-maximal effect
[12] = qHTS assay for identifying genotoxic compounds that show differential cytotoxicity against isogenic chicken DT40 cell lines with known DNA damage response pathways - Rad54/Ku70 mutant cell line (AID 743015); also: nearly all actives have a fitted effect of over 60% in size; also: potency is read from the fitted curve at half-maximal effect
[13] = target: Androgen receptor (Homo sapiens) (UniProt P10275); assay: qHTS assay to identify small molecule antagonists of the androgen receptor (AR) signaling pathway (AID 743035; active = well fitted inhibition curve with a large enough effect in the signal ratio in the repeat runs, not every such curve was filed as active; the % refers to the signal ratio)
Procedure, shortened: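 In this cell-based reporter screen, compounds were tested in concentration series against R1881-activated HEK293 cells expressing beta-lactamase under UAS control; after 16 h at 37C, FRET substrate was added and fluorescence read 2 h later.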

[14] = target: Androgen receptor (Homo sapiens) (UniProt P10275); assay: qHTS assay to identify small molecule agonists of the androgen receptor (AR) signaling pathway (AID 743036; active = well fitted activation curve with a large enough effect in the signal ratio in the repeat runs, with a control signal flat, not every such curve was filed as active; the % refers to the signal ratio)
Procedure, shortened: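 Screening used 2,000 AR-bla HEK293 cells per well, treated 16 h at 37C with test compounds in DMSO alongside positive and DMSO-only controls; beta-lactamase activity was then read by LiveBLAzer B/G FRET fluorescence after 2 h at room temperature.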

[15] = target: Androgen receptor (Homo sapiens) (UniProt P10275); assay: qHTS assay to identify small molecule agonists of the androgen receptor (AR) signaling pathway using the MDA cell line (AID 743040; also: nearly all actives have a fitted effect of over 20% in size)
Procedure, shortened: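 Agonist activity is measured as luciferase luminescence in human MDA-kb2 cells whose MMTV reporter responds to both AR and GR. Compounds in DMSO incubate 16 h at 37C, 0% CO2, and ONE-Glo is read after 30 min.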

[16] = qHTS assay to identify small molecule antagonists of the androgen receptor (AR) signaling pathway using the MDA cell line - cell viability counter screen (AID 743041; also: nearly all actives have a fitted effect of over 45% in size)
Procedure, shortened: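 qHTS viability read-out; MDA-kb2 AR-luc; R1881-stimulated; 16 h exposure at 37C, 0% CO2; CellTiter-Fluor, 30 min; fluorescence intensity.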

[17] = target: Androgen receptor (Homo sapiens) (UniProt P10275); assay: qHTS assay to identify small molecule antagonists of the androgen receptor (AR) signaling pathway using the MDA cell line (AID 743042; also: nearly all actives have a fitted effect of over 55% in size)
Procedure, shortened: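 MDA-kb2 cells (human breast carcinoma, stably carrying an MMTV-luciferase reporter responsive to AR and GR) were plated at 3,000 cells/well and preincubated 5 hr at 37C, then given compound plus R1881 agonist for 16 h. ONE-Glo luminescence was read.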

[18] = qHTS assay to identify small molecule antagonists of the androgen receptor (AR) signaling pathway - cell viability counter screen (AID 743033; also: nearly all actives have a fitted effect of over 45% in size; also: potency is read from the fitted curve at half-maximal effect)
[19] = target: Glucocorticoid receptor (Homo sapiens) (UniProt P04150); assay: qHTS assay to identify small molecule agonists of the glucocorticoid receptor (GR) signaling pathway (AID 720691; active = well fitted activation curve with a large enough effect in the signal ratio in the repeat runs, not every such curve was filed as active; the % refers to the signal ratio)
Procedure, shortened: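 A HeLa cervical cancer line expressing GR and a glucocorticoid response element-driven beta-lactamase gene is treated with compounds for 18 h; LiveBLAzer B/G FRET substrate is then applied and fluorescence read.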

Androgen receptor (Homo sapiens), sequence (P10275 whole entry, looked up): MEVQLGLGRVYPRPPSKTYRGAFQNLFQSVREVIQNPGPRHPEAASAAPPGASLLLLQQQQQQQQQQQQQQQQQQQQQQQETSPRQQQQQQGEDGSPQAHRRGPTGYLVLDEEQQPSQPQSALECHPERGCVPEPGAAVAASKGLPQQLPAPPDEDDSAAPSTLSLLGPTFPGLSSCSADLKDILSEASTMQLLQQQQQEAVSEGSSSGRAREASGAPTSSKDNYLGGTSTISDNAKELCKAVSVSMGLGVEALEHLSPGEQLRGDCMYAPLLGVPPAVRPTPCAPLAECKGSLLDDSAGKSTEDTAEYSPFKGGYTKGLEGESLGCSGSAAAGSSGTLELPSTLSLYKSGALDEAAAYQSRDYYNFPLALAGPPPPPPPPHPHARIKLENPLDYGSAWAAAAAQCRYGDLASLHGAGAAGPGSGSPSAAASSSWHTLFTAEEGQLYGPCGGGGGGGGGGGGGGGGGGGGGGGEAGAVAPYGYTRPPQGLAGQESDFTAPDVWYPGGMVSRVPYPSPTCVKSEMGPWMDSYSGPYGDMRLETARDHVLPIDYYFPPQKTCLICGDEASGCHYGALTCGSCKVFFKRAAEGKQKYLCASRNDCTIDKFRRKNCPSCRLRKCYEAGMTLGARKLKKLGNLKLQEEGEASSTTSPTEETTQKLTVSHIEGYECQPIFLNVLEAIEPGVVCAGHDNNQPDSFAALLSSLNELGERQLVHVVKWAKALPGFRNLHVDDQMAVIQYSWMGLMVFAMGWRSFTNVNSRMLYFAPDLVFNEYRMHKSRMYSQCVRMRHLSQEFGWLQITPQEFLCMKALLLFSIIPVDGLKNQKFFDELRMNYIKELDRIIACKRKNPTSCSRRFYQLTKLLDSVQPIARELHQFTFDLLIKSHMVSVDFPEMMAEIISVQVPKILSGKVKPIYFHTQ
Glucocorticoid receptor (Homo sapiens), sequence (P04150 whole entry, looked up): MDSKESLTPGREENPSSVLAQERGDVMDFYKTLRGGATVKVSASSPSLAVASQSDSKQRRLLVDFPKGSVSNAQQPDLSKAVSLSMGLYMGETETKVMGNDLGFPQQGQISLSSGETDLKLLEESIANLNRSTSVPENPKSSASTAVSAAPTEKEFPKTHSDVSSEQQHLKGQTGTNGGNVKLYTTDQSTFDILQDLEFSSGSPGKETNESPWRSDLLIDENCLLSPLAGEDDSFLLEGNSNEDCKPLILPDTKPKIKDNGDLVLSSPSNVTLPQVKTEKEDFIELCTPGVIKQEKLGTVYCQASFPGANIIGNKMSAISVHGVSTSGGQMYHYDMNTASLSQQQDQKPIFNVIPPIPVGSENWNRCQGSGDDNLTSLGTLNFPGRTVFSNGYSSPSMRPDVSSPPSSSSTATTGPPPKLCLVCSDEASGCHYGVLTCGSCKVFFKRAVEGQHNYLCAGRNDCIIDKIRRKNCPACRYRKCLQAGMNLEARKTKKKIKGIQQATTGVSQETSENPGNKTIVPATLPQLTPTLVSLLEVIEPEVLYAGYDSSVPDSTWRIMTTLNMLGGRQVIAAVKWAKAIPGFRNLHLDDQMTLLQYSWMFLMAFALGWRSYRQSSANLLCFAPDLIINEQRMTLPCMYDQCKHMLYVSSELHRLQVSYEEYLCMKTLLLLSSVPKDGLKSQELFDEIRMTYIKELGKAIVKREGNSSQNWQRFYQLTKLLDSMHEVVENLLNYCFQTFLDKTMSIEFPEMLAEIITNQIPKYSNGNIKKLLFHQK

Row | SMILES | outcome [1] | outcome [2] | outcome [3] | outcome [4] | outcome [5] | outcome [6] | outcome [7] | outcome [8] | Potency [9] | Potency [10] | Potency [11] | Potency [12] | Potency [13] | outcome [14] | outcome [15] | Potency [16] | Potency [17] | Potency [18] | Potency [19]
1 | CCOC(=O)CC(SP(=S)(OC)OC)C(=O)OCC (stereo not drawn) | inactive | inactive | inactive | inactive | inactive | inactive | inactive | inactive | inactive | inactive | inactive and 64.8 µM (active) | inactive and 58.8 µM (active) | inactive | inactive | inactive | inactive | inactive | – | –
2 | CCCCCCCC(=O)Cl | inactive | inactive | inactive | inactive | inactive | inactive | inactive | inactive | inactive | inactive | inactive | inactive | – | – | – | inactive | – | – | –
3 | Cn1c(N)nc2c3cccnc3ccc21 | inactive | inactive | inactive | inactive | inactive | inactive | inactive | inactive | inactive | inactive | – | inactive | – | – | – | inactive | – | – | –
4 | CC1NCCOC1c1ccccc1 (stereo not drawn) | inactive | inactive | inactive | inactive | inactive | inactive | inactive | inactive | inactive | inactive | inactive | inactive | – | – | – | inactive | – | inactive | –
5 | CC(C)N(Cc1ccccc1)C(=O)C(C)(C)C | inactive | inactive | inactive | inactive | inactive | inactive | inactive | inactive | inactive | 61.1 µM (active) | 68.6 µM (active) | – | inactive | inactive | inactive | inactive | inactive | – | –
6 | O=S1(=O)OCCO1 | inactive | inactive | inactive | inactive | inactive | inactive | inactive | inactive | – | inactive | inactive | inactive | inactive | inactive | inactive | inactive | inactive | inactive | –
7 | O=C1C2CC=CCC2C(=O)N1SC(Cl)(Cl)Cl (stereo not drawn) | inactive | inactive | inactive | inactive | inactive | inactive | inactive | inactive | – | 473 nM (active) and 6.83 µM (active) and 120 nM (active) | 531 nM (active) and 683 nM (active) and 107 nM (active) | 596 nM (active) and 2.42 µM (active) and 135 nM (active) | – | – | – | – | – | inactive and 3.41 µM (active) | –
8 | CN(C)CCN(C)C | inactive | inactive | inactive | inactive | inactive | inactive | inactive | inactive | inactive | inactive | inactive | inactive | – | – | – | inactive | – | inactive | –
9 | CCCCOC(C)=O | inactive | inactive | inactive | inactive | inactive | inactive | inactive | inactive | inactive | inactive | inactive | inactive | – | – | – | inactive | – | inactive | –
10 | C[C@]12C=CC(=O)C=C1CC[C@@H]1[C@@H]2CC[C@@]2(C)[C@H]1CC[C@]2(C)O | inactive | inactive | inactive | inactive | inactive | inactive | inactive | inactive | – | 23.7 µM (active) | 11.9 µM (active) | 29.8 µM (active) | – | – | – | inactive | – | inactive | –
11 | O=C(CCl)NCO | inactive | inactive | inactive | inactive | inactive | inactive | inactive | inactive | inactive | inactive | inactive | inactive | – | – | – | inactive | – | – | –
12 | O=C(Cl)c1ccccc1 | inactive | inactive | inactive | inactive | inactive | inactive | inactive | inactive | inactive | inactive | inactive | inactive | – | – | – | inactive | – | inactive | –
13 | CC(C)[C@]12CC(=O)[C@H](C)[C@H]1C2 | inactive | inactive | inactive | inactive | inactive | inactive | inactive | inactive | inactive | inactive | inactive | inactive | – | – | – | inactive | – | inactive | –
14 | BrCc1ccc(Br)cc1 | inactive | inactive | inactive | inactive | inactive | inactive | inactive | inactive | inactive | inactive | inactive | inactive | inactive | – | inactive | inactive | inactive | – | –
15 | C/C=C/CC#N | inactive | inactive | inactive | inactive | inactive | inactive | inactive | inactive | inactive | inactive | inactive | inactive | – | – | – | inactive | – | – | –
16 | CN(C)CCc1c[nH]c2cccc(OP(=O)(O)O)c12 | inactive | inactive | inactive | inactive | inactive | inactive | inactive | inactive | inactive | inactive | inactive | inactive | – | – | – | inactive | – | inactive | –
17 | COc1ccccc1OC | inactive | inactive | inactive | inactive | inactive | inactive | inactive | inactive | inactive | – | inactive | inactive | – | – | – | inactive | – | inactive | –
18 | O=C(Cl)CCl | inactive | inactive | inactive | inactive | inactive | inactive | inactive | inactive | inactive | inactive | inactive | inactive | – | – | – | inactive | – | inactive | –
19 | CC[C@@H](CO)NC(=O)[C@@H]1C=C2c3cccc4c3c(cn4C)C[C@H]2N(C)C1 | inactive | inactive | inactive | inactive | inactive | inactive | inactive | inactive | – | 13.3 µM (active) | – | – | – | – | – | inactive | – | inactive | –
20 | O=C(O)C(Cl)Br (stereo not drawn) | inactive | inactive | inactive | inactive | – | inactive | inactive | inactive | inactive | inactive | inactive | inactive | – | – | – | inactive | – | inactive | inactive
